# Most compounds without a hit are left out; they make up all but 11% or so of the library.
# HPGD block: blocks human HPGD enzyme activity; purified HPGD, NADH fluorescence kinetic, PGE2 substrate; P15428; 150,000 compounds, 4.3% hits; Potency, µM, without a hit: at the top dose activity change, negative = inhibition, usual class: inhibitors; further: potency means the concentration at half of the fitted maximal effect
# Target sequence (P15428 whole entry, looked up): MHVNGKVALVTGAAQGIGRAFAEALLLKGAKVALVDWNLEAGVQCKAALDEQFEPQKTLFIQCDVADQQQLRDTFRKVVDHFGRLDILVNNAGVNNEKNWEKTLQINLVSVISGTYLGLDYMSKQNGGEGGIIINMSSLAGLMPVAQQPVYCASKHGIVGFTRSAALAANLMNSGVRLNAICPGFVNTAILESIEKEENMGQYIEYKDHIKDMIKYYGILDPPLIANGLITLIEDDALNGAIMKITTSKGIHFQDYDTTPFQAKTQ
#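 NADH formation kinetics: reaction with 30 uM PGE2 and 1 mM NAD+ (final), 20 nM enzyme, Tris-HCl pH 8 with Tween 20, after 15 min compound preincubation at room temperature. Fluorescence change, last versus first of five reads.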
# ALDH1A1 block: blocks purified human ALDH1A1 activity; Potency, µM (titrated, usually from 75.3 µM), without a hit: at the top dose activity, negative = inhibition, most hits filed as inhibitors; Purified ALDH1A1, NADH fluorescence, propionaldehyde substrate; AID 1030; 220,000 compounds, 7.3% hits; P00352;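 further: potency means the concentration at half of the fitted maximal effect; plate controls were no enzyme wells and a reference inhibitor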
# PNC assembly inh: blocks assembly of the perinucleolar compartment; PC3M PTB-GFP, PNC prevalence imaging, 16 h; hits give low values; activity change (PNC), negative = inhibition, % at 10 µM; 140,000 compounds, 3.1% hits;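 active means readout at or below -70, meaning at least 70% loss of cells showing the perinucleolar compartment, a nuclear body marking cancer cells; inconclusive means readout between -30 and a set limit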;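 further: plate controls were DMSO wells for no effect and camptothecin positive control wells for full effect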
#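 Read-out is percentage of cells bearing a perinucleolar compartment, from automated 20x imaging of fixed, Hoechst-stained PC3M PTB-GFP cells. Cells were seeded 4 h, then exposed 16 h to compound (23 nl of library stock) in duplicate plates.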
# * = called active by the depositor; ? = inconclusive; nt = not tested or not shown; [ ] = dose if it differs, or a comment. Unless noted, the call rests on the fitted dose curve; in most records, active means well fitted inhibition curve with a large enough effect (not every such curve was filed as active); inconclusive means small, poorly fitted or top-dose-only effect, or another doubt; inactive means no such curve, though single readings can be large or run the other way. Unless noted, on the % scale 0 is the no-effect control and ±100 the full control effect.
SMILES,HPGD block,ALDH1A1 block,PNC assembly inh
O=C(Nc1ccccc1)Nc1ccc(C(=O)N2CCOCC2)cc1,15.8µM*,3.1%,-5.4
CC1(C)CC[C@]2(C)CC[C@@]3(C)C(=CCC4[C@@]5(C)CCC(O)C(C)(C)C5CC[C@@]43C)C2C1 (stereo partly specified),-5.7%,3.5%,nt
Cc1ccc(C(=O)Cn2nnc(-c3ccccc3-n3cnnn3)n2)cc1,-12.0%,?,-13.1
O=[N+]([O-])c1ccc(OC/C=C2\Oc3ccc([N+](=O)[O-])cc3C2N2CCOCC2)cc1 (stereo unspecified),-7.0%,25.1µM*,?
CCOC(=O)Cc1nc2cc(Cl)ccc2o1,nt,2.1%,nt
N#Cc1cc2c(nc1SCC(=O)Nc1sc3c(c1C#N)CCC3)CCC2,-24.4%,-13.4%,32.0
Cc1cc(C)cc(OC(=O)N2CCOCC2)c1,-11.0%,2.7%,-18.1
CSc1nc2ccc(S(=O)(=O)NC3CCCCC3)cc2s1,15.8µM*,?,2.9
COc1cc(/C=C2\C(=O)N(CCC#N)N=C2C)ccc1OCC(=O)Nc1ccccc1,10µM*,12.6µM*,-26.2
CCN(CC)c1ccc(NC(=O)c2cc(OC)cc(OC)c2)c(C)c1,-6.8%,-1.7%,-89.2*
Cc1ccc(S(=O)(=O)NC(C)(C)CSc2nnc(N)s2)cc1,-3.4%,?,2.4
CCC(C)[C@@H](N)C(=O)N/N=C/c1cccc2nccnc12 (stereo partly specified),nt,7.6%,nt
Nc1cc(N2CCCCC2)c(Cl)cc1[N+](=O)[O-],-8.2%,11.8%,?
CCCCN=CC1=C(O)CC(c2ccccc2)CC1=O (stereo unspecified),nt,-6.4%,nt
O=C(COC(=O)/C=C/c1cccs1)Nc1cccc(S(=O)(=O)N2CCCC2)c1,nt,-0.4%,nt
COC(=O)c1cccc(NC(=O)c2cnoc2C)c1,-20.8%,9.0%,-118.9*
CN(C)c1ccc(C(c2ccc(N(C)C)cc2)c2ccc([N+](=O)[O-])cc2)cc1,-7.0%,1.9%[13.5 µM],nt
C=CCn1c(SCC(=O)N(C)C2CCS(=O)(=O)C2)nnc1-c1ccncc1 (stereo unspecified),-3.6%,4.0%,-10.4
O=C(COC(=O)CCCSc1nc2ccccc2[nH]1)NC(=O)NC1CCCC1,nt,7.2%,5.1
S=C(NCCc1ccccc1)N1CCN(C2CCCCC2)CC1,nt,1.6%,nt
Cc1sc(/N=C/c2c(O)ccc3ccccc23)c(C#N)c1C,-11.8%,2.1%,33.5
Cc1[nH]nc2c1C(c1ccc(-c3ccccc3C#N)o1)C(C#N)=C(N)O2 (stereo unspecified),nt,11.2µM*,-28.9
O=C(Cn1[nH]c(=O)c2ccccc2c1=O)Nc1cccnc1,nt,4.6%,nt
COC(=O)C1Cc2c([nH]c3ccccc23)C(C)N1 (stereo unspecified),-5.9%,1.3%,-91.2*
O=[n+]1c2c(n([O-])c3cc(F)c(N4CCCC4)cc31)CCCC2,-11.9%,20µM*,?
SMILES,HPGD block,ALDH1A1 block,PNC assembly inh
COc1ccccc1OCC(=O)NNC(=O)C(=O)N1CCCC1,-6.8%,-1.8%,3.9
CCC(C)NS(=O)(=O)c1ccc(OCC(=O)Nc2ccc3c(c2)OCO3)cc1 (stereo unspecified),-14.9%,1.26µM*,8.5
Fc1ccc(N/N=C/C=C/c2ccccc2)c(F)c1,?,?,-10.3
CCOc1cccc(C(=O)Nc2cccc(-c3nc4ncccc4o3)c2C)c1,?,17.8µM*,?
COc1cccc(NC(=O)CCC(=O)Nc2cccc(OC)c2)c1,-7.1%,-9.4%,16.1
O=[N+]([O-])C(/C=C(\Cl)[N+](=O)[O-])=C(N1CCCCC1)N1CCCCC1,nt,14.1µM*,nt
COc1ccc(C(=O)C2CCCN(Cc3ccc(Sc4nncn4C)o3)C2)cc1F (stereo unspecified),nt,4.6%,nt
O=C(/C=C/c1ccc(S(=O)(=O)N2CCOCC2)cc1)NC(=S)Nc1ccc(Cl)cc1Cl,nt,1.12µM*,nt
Cc1cnc(C(=O)Nc2ccc(C(C)C)cc2)cn1,nt,-2.7%,nt
Clc1nnc(N/N=C/c2ccccc2)c2ccccc12,-12.9%,-9.1%,?
Cn1c(C(=O)NC2CC2)cc(=O)n(C)c1=O,nt,5.1%,nt
O=C(COC(=O)c1ccc2c(c1)S(=O)(=O)c1ccccc1C2=O)NC1CC1,nt,14.1µM*,nt
Cc1ccc2cc(CN(Cc3cccs3)C(=O)c3ccco3)c3nnnn3c2c1C,-11.1%,?,?
Cc1ccc(CSCCNC(=O)c2ccc(NS(C)(=O)=O)cc2)cc1,nt,5.7%,nt
COCc1c(Br)c(C)nc(OCC(=O)N/N=C/c2cc(C)n(-c3ccc([N+](=O)[O-])cc3)c2C)c1C#N,-4.4%,-8.6%,-6.6
CC(C)(C)Cn1nc(-c2ccc(Cl)cc2)c2c(N)ncnc21,-2.2%,11.7%,nt
O=C(NCCC1=CCCCC1)C(=O)NCC(c1ccco1)N1CCN(c2ccc(F)cc2)CC1 (stereo unspecified),-3.8%,-2.4%,6.4
Clc1ccccc1CSc1nnc(-c2cccnc2)n1Cc1ccco1,28.2µM*,7.94µM*,?
COC(=O)/C=C/C(=O)Nc1cccc(C(F)(F)F)c1,-6.3%,?,5.1
Cc1ccc(OCC(=O)N(Cc2ccccc2)C(C)C)c([N+](=O)[O-])n1,3.1%,-1.3%,9.0
COC(=O)c1ccc(C(NC(=O)OCc2ccccc2)/C(F)=C/[C@@H](C)C(=O)NCc2ccc(OC)c(OC)c2)cc1 (stereo partly specified),-11.2%,?,-118.9*
CN1CCN(C2CC(=O)N(c3ccc4c(c3)OCCO4)C2=O)CC1 (stereo unspecified),-4.0%,?,22.7
CSc1ccc(/C=C(\C#N)C(=O)NC2CCCCC2C)cc1 (stereo unspecified),-14.2%,?,?
COc1ccc(CCN(C)C(=S)NC(=O)c2ccc(F)cc2Cl)cc1OC,nt,0.5%,nt
Cc1[nH]nc2c1C(c1ccccc1F)NC2=O (stereo unspecified),-8.8%,2.7%,-102.9*
SMILES,HPGD block,ALDH1A1 block,PNC assembly inh
O=S(NCc1ccco1)C12CC3CC(CC(C3)C1)C2 (stereo unspecified),?,?,-100.0*
COc1ccc(S(=O)(=O)NC(CC(=O)NCc2ccco2)c2ccco2)cc1 (stereo unspecified),-10.1%,?,?
CCN(CC(=O)Nc1ccc2c(c1)OCCO2)Cc1cc(=O)oc2c(C)c(C)ccc12,-17.4%,15.8µM*,?
O=C(CCn1nc(-c2ccccc2)c2ccccc2c1=O)NCC1CCCO1 (stereo unspecified),28.2µM*,?,5.1
CCOC(=O)c1ccc(NC(=O)N2CCN(Cc3ccccc3)CC2)cc1,nt,-12.3%,nt
COC(=O)NC(/C(C(=O)OC)=C(\C)NCc1ccccc1)c1ccccc1 (stereo unspecified),nt,28.0%[13.5 µM],nt
Nn1c(SCC(=O)N2CCOCC2)nnc1-c1ccccc1Cl,-14.1%,1.9%,67.6
CCOC(=O)/C=C/CCCC=O,-5.9%,6.2%,nt
CN(C)c1oc(COc2ccccc2F)nc1C#N,-13.1%,0.3%,-25.5
Cc1ccccc1CC1(CO)CCCN(C(=O)CCCN2CCCCC2=O)C1 (stereo unspecified),nt,-15.1%,nt
CCOC(=O)/C=c1\s/c(=C(\C#N)C(=O)NC)n(-c2ccccc2)c1=O,-13.2%,-8.8%,?
CN1CCN(c2ccc(Cl)cc2NC(=O)/C=C/c2ccc(F)cc2)CC1,nt,8.3%,nt
CCOC(=O)N1CCN(C(=O)c2ccc3nc(N4CCC(C)CC4)sc3c2)CC1,?,?,31.1
